The list is not random: actives were taken first. Their share in the collection is about 14%.
CRE-bla Fsk – modulators of forskolin-stimulated CRE signaling in CHO cells; 71,000 tested, 2.5% active; CHO CRE-bla reporter (cAMP response element driving beta-lactamase), forskolin EC10, beta-lactamase ratio; Potency, µM (doses to about 38.2 µM), for the others: top-dose activity change, negative = inhibition, most hits filed as activators; active means well fitted activation curve with a large enough effect in the signal ratio, with a control signal flat, not every such curve was filed as active; inconclusive means small, poorly fitted or top-dose-only effect, or effect the other way, or a change in a side signal; the % refers to the signal ratio; further: potency means the concentration at half of the fitted maximal effect; % of control where 0% means no effect
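Titrated compounds plus EC10 NKH 477 on CHO CRE-bla cells, 3 h, 37 °C. CCF4, 2 h RT. Ratio 460/530 nm → AC50.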
AID923 – qHTS Assay for Allosteric/Competitive Inhibitors of Caspase-1: Spectroscopic Profiling in AFC Spectral Region; compound fluorescence, AFC spectral region (405/520 nm); AID 923, 2007; 75,000 tested, 1.1% active; Potency, µM (highest dose often 57.5 µM), without a hit: at the top dose fluorescence increase, actives largely listed as activators; further: potency means the concentration at half of the fitted maximal effect; 0% is about no effect
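Baseline compound fluorescence (AFC region, 405 nm ex/520 nm em) taken from the intercept of kinetic reads with 50 nM caspase-1 and 5 uM Ac-WEHD-AFC; normalized to an on-plate AFC standard curve; compounds titrated up to 57 uM.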
HADH2 inh – HADH2 (human) dehydrogenase inhibition; Potency, µM (top dose mostly 57.1 µM), for inactives: at the top dose activity change, negative = inhibition, hits mostly inhibitors; 73,000 tested, 3.4% active; Q99714; recombinant HADH2, NADH fluorescence, beta-hydroxybutyryl-CoA; further: potency means the concentration at half of the fitted maximal effect; on the % scale 0 is the no-effect control and ±100 the full control effect; nearly all actives have a fitted effect of over 60% in size
Target sequence (Q99714 whole entry, looked up, one chain of several): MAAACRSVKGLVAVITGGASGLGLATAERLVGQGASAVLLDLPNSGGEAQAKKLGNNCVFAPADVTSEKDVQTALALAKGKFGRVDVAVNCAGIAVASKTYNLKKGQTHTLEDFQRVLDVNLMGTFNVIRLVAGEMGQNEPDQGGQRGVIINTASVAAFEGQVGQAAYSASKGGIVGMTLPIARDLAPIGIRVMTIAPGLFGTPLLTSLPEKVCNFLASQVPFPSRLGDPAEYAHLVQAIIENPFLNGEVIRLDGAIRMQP
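Read-out: 360 nm excitation, 450 nm emission, kinetic over 4 min. Conditions: His-tagged human HADH2 20 nM, pH 9.0 Tris with Tween-20, 1 mM NAD+, 90 uM beta-hydroxybutyryl-CoA.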
A350 fluor – compounds fluorescent in Alexa 350 spectral region; Compound autofluorescence, 340/450 nm, Alexa 350 dye-equivalents; stronger effect = higher value; max dye-equivalent concentration, M; 59,000 tested, 11% active; in the data active means max dye-equivalent concentration above about 10 nM; inconclusive means mostly about 1.1 nM to 9.6 nM
HSD17B inh – blocks hydroxysteroid 17-beta dehydrogenase activity; Q99714; Potency, µM (doses to about 57.1 µM), for inactives: top-dose activity change, negative = inhibition, actives largely listed as inhibitors; recombinant HSD17B10, NADH fluorescence kinetic; AID 893; 75,000 tested, 7.6% active;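 further: the protocol describes HADH2 (HSD17B10) and not the HSD17B4 of the title; potency means the concentration at half of the fitted maximal effect; on the % scale 0 is the no-effect control and ±100 the full control effect; nearly all actives have a fitted effect of over 70% in size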
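20 nM HADH2, pH 9.0 Tris/Tween; cpd preinc 15 min RT; start w/ 1 mM NAD+ + 90 uM b-hydroxybutyryl-CoA; kinetic fluor ex360/em450 q30s x 4 min; delta last-first.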
4-MU autofl – compounds fluorescent in 4-MU spectral region; compound autofluorescence, 340/450 nm, 4-MU equivalents; stronger effect = higher value; max dye-equivalent concentration, M; 59,000 tested, 11% active; in the data active means max dye-equivalent concentration above about 10 nM; inconclusive means mostly about 1.1 nM to 9.6 nM
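Compounds in 100 mM Tris, pH 8.0, sat 15 min at room temperature before fluorescence was read at 340 nm excitation/450 nm emission; a per-plate six-point 4-MU standard curve converted signals to dye-equivalent concentration at each compound concentration.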
* hit, by the source's call; i = inactive; u = inconclusive; x = not tested or not shown; ! = a repeat was not active; [ ] = another dose, or the depositor's remark. Unless noted, the call rests on the fitted dose curve; in most records, active means well fitted curve in the direction sought with a large enough effect; inconclusive means small, poorly fitted or top-dose-only effect, or another doubt; inactive means no such curve, though single readings can be large; an effect the other way counts as inactive or inconclusive.

SMILES	CRE-bla Fsk	AID923	HADH2 inh	A350 fluor	HSD17B inh	4-MU autofl
CN=C1N[C@H](c2ccccc2)N(c2ccccc2)S1	u	1%	u	x	2µM*	x
Cc1cccc(CNc2ncnc3ccc(-c4ccc5c(c4)OCO5)cc23)c1	-11%	0%	u	i	25µM*	i
N#CC1=C2SCN(c3ccc(F)cc3)CN2C(=O)CC1c1cccc(F)c1 (centres undefined)	6%	-2%	1.6µM*	x	u	x
CCc1ccc(CNc2ccc(N3CCN(C(C)=O)CC3)cc2)cc1	16%	-1%	1%	i	25µM*	i
CCCC[C@@H]1C[C@H]1C(NC(=O)c1ccco1)c1ccccc1 (some centres undefined)	-13%	0%	5%	x	-9%	x
O=C(c1cccs1)N(CCO)Cc1cc2cc3c(cc2[nH]c1=O)OCCO3	12%	1%	-25%	1.5e-07M*	u	1.7e-07M*
CNc1nnc(-c2ccncc2)s1	-13%	-1%	-171%	1.4e-07M*	25µM*	1.5e-07M*
COc1ccc(-c2cc(C(=O)OCC(=O)N(C)C)c3ccccc3n2)cc1	u	15%	36%	4.3e-08M*	i	4.2e-08M*
CCN(CC)CCCN(Cc1cc2cc(OC)ccc2[nH]c1=O)C(=O)Nc1ccccc1	-4%	1%	-6%	2.5e-07M*	25µM*	2.1e-07M*
Cc1cc(C2(c3cc(C)c(O)c(C(=O)O)c3)OS(=O)(=O)c3ccccc32)cc(C(=O)O)c1O	7%[7.6 µM]	-1%[11.5 µM]	3%[11.4 µM]	i	16%[11.4 µM]	i
CCOc1ccc(-c2nc(-c3ccc(OC)cc3)no2)cc1OCC	-3%	-1%	-8%	i	u	i
CC(=O)OCC1OC(C#Cc2ccc(Cl)cc2)C=CC1OC(C)=O (centres undefined)	x	3%[11.5 µM]	2%[11.4 µM]	x	2%[11.4 µM]	x
O=C(O)c1nc(-c2ccccc2)[nH]c1C(=O)O	-9%[7.6 µM]	13%[11.5 µM]	-16%[11.4 µM]	i	-7%[11.4 µM]	i
COc1cc(OC)c(-c2nnc(-c3ccc(OC)c(OC)c3OC)o2)cc1OC	4µM*	0%	u	2.6e-07M*	32µM*	2.7e-07M*
COC(=O)C1=C(C)NC(C)=C(C(=O)OCCN(C)Cc2ccccc2)[C@@H]1c1cccc([N+](=O)[O-])c1	-15%	-1%	-8%	i	-7%	i
Cc1ccco1	-6%	1%	-2%	x	5%	x
COc1ccc(-n2nc3ccc(NS(C)(=O)=O)cc3n2)cc1Cl	4%	5%	u	6.5e-08M*	16µM*	7.2e-08M*
N[C@H](C(=O)O)c1cccc(O)c1	-9%	-2%	6%	x	12%	x
COC(=O)c1c(N)sc(C(=O)N2CCOCC2)c1C	14%	2%	-3%	i	-1%	i
COCCN(CCOC)c1nc(C)nc2c1nc(-c1ccccc1)n2CCCN(C)C	-4%	0%	u	x	32µM*	x
CS(=O)(=O)N1CCC2(CCN(Cc3ccncc3)CC2)CC1	-4%	1%	-6%	i	2%	i
CCN(CC)CCN1C(=O)C(O)=C(C(C)=O)C1c1ccccc1 (centres undefined)	u	-1%	-5%	i	5%	i
COC(=O)C1=C(NC(=O)c2ccc(C)cc2)CCS1	u	3%	-18%	4.9e-08M*	-2%	5e-08M*
CN(C)S(=O)(=O)c1nc(Cl)c2[nH]cnc2n1	6%[7.6 µM]	0%[11.5 µM]	9%[11.4 µM]	i	1%[11.4 µM]	i
Cc1cc(=O)c2cc(Cl)ccc2[nH]1	u	-1%	-8%	i	-13%	i
COC(=O)C1=C(NC(=O)c2cccc(OC)c2)CCS1	u	10%	6%	8.9e-08M*	-3%	9.5e-08M*
